{
  "source": "PubChem BioAssay (NCATS)",
  "key": {"[1]": {"molecular_target": "Cytochrome P450 2C9 (Homo sapiens) (UniProt P11712)", "sequence (P11712 whole entry, looked up)": "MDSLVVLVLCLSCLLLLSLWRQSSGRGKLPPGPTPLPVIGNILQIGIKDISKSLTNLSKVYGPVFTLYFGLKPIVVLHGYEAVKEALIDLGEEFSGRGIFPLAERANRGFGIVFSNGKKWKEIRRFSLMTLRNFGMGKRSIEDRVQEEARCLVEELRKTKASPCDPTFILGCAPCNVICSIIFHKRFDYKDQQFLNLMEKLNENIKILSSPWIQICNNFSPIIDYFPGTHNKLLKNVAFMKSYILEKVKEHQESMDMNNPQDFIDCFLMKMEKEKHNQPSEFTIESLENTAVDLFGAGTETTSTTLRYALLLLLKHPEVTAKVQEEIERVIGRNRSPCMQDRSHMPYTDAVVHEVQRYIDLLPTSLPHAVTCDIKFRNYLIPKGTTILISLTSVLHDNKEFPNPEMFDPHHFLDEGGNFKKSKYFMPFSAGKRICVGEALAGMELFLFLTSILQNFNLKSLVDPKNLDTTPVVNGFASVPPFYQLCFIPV", "assay": "qHTS Assay for Inhibitors and Substrates of Cytochrome P450 2C9 (AID 883); further: potency means the concentration at half of the fitted maximal effect; nearly all actives have a fitted effect of over 60% in size", "method_in_brief": "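Luminescent read-out of deoxyluciferin hydroxylation, normalized to 57uM sulphaphenazole (AC100). Reaction: 10nM enzyme, 100uM Luciferin-H (equal to KM), 25mM KPO4, 10 min compound preincubation, then 60 min with NADPH regeneration, both at 37C.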"}, "[2]": {"molecular_target": "DNA dC->dU-editing enzyme APOBEC-3G (Homo sapiens) (UniProt Q9HC16)", "sequence (Q9HC16 whole entry, looked up)": "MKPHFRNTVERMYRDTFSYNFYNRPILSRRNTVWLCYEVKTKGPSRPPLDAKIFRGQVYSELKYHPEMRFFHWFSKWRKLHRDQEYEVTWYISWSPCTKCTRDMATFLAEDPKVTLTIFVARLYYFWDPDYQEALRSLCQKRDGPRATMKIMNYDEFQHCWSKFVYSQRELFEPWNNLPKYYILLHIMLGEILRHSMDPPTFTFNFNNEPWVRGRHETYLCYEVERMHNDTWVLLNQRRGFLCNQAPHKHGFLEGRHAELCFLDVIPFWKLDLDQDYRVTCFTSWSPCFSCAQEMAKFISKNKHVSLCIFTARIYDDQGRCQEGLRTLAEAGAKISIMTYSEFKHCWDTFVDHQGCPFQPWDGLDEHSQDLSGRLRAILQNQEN", "assay": "qHTS for inhibitors of Vif-A3G interactions: Validation (AID 588379)", "method_in_brief": "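Yellow fluorescence (Ex 488, Em 500-530) of Vif-coexpressing HeLa A3G-eYFP cells, scanned by Acumen cytometer, reports blocked A3G degradation. Cells plated at 700/well overnight at 37 deg C before compound addition, then a further overnight compound incubation at 37 deg C.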"}, "[3]": {"assay": "Confirmation and Secondary Assay for Modulators of Hemoglobin Beta Chain Splicing at IVS2 654 locus (AID 910);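 further: HeLa cells stably carrying EGFP split by mutant beta-globin IVS2-654 intron; per-well total GFP intensity by laser scanning cytometry after 2-day treatment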", "method_in_brief": "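Readout: per-well total peak green fluorescence (488 nm ex, 500–520 nm em) from objects 5–250 µm, reflecting correct splicing of an EGFP-654 reporter. Compounds were applied for 2 days at 37 °C to overnight-plated HeLa EGFP-654 cells; controls were DMSO and 500 nM IVS2-654 PNA.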"}, "[4]": {"assay": "Confirmation and Secondary Assay for Modulators of Hemoglobin Beta Chain Splicing at IVS2 705 locus (AID 930);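 further: HeLa cells stably expressing the EGFP-705 splicing reporter; GFP fluorescence per well restored by corrected splicing of the IVS2-705 intron in EGFP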", "method_in_brief": "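HeLa EGFP-705 reporter; 500 cells/well, o/n 37C 5% CO2; cpd 2 d; 488 ex/500-520 em laser scan; total peak GFP intensity/well. Ref: 500 nM […] antisense PNA.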"}, "[5]": {"assay": "qHTS Assay for Identification of Small Molecule Agonists for Hypoxia Response Element Signaling Pathway (AID 914; active means well fitted activation curve with a large enough effect in the signal ratio, with a control signal flat, not every such curve was filed as active; the % refers to the signal ratio)", "settings": "ME-180 HRE-bla reporter, beta-lactamase ratio, CoCl2, 17 h; activation: stronger effect = higher value", "method_in_brief": "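Read-out: CCF4 FRET ratio of 460nm to 530nm emission (excitation 405nm) after 2.5 hours at room temperature, taken from HRE-bla ME-180 cells that had been exposed to compound and EC50 CoCl2 for 17 hours.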"}, "[6]": {"molecular_target": "ATP-dependent 6-phosphofructokinase (Trypanosoma brucei brucei) (UniProt O15648)", "sequence (O15648 whole entry, looked up)": "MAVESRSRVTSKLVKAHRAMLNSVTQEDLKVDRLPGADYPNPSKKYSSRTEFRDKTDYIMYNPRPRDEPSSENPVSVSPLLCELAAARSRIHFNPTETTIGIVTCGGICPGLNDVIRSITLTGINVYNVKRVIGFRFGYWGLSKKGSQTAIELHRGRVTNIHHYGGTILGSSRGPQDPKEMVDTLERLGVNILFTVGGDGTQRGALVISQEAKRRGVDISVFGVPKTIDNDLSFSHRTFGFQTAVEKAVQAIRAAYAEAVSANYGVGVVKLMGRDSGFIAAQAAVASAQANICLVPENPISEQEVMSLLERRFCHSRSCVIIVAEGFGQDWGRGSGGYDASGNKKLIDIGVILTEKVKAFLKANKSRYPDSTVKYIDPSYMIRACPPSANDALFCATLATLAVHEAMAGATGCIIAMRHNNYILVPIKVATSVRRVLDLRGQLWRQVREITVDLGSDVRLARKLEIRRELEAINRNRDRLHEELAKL", "assay": "qHTS Assay to Find Inhibitors of T. brucei phosphofructokinase: hit validation (AID 492961);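 further: luminescence reports ADP formed as PFK phosphorylates fructose-6-phosphate with ATP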", "method_in_brief": "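ADP-Glo luminescence read-out of ADP formed by 1.25 nM PFK from 0.1 mM ATP and 0.5 mM F6P (TEA pH 8.0, 45 min, RT). Compounds titrated; activity normalized to no-enzyme and full-enzyme controls.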"}, "[7]": {"assay": "S16 Schwann cell PMP22 intronic element beta-lactamase assay (AID 624044; calls by dose curve; further: nearly all actives have a fitted effect of over 15% in size)", "method_in_brief": "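Beta-lactamase reporter under a PMP22 intronic regulatory element in stable S16 rat Schwann cells; 24 h compound exposure. 460 nm blue signal normalized between DMSO (0%) and potassium clavulanate, with 535 nm FRET tracking viability; curves classed by r2 and response.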"}, "CP211": {"tested_on": "CP211", "assay": "qHTS profiling for inhibitors of Plasmodium falciparum proliferation (AID 504749); further: nearly all actives have a fitted effect of over 60% in size", "settings": "P. falciparum in erythrocytes, SYBR Green DNA, 72 h; series mostly up to 28.7 µM", "method_in_brief": "(§1)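 In a 72 h erythrocytic culture (37 C, humidified, 5% CO2) at 2.5% hematocrit and 0.3% starting parasitemia, compounds were tested; SYBR Green I in detergent lysis buffer stained parasite DNA overnight.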"}, "CP215": {"tested_on": "CP215", "assay": "qHTS profiling for inhibitors of Plasmodium falciparum proliferation (AID 504749)", "settings": "P. falciparum in erythrocytes, SYBR Green DNA, 72 h; series mostly up to 28.7 µM", "method_in_brief": "as §1"}, "CP268": {"tested_on": "CP268", "assay": "qHTS profiling for inhibitors of Plasmodium falciparum proliferation (AID 504749)", "settings": "P. falciparum in erythrocytes, SYBR Green DNA, 72 h; series mostly up to 28.7 µM", "method_in_brief": "as §1"}, "CP291": {"tested_on": "CP291", "assay": "qHTS profiling for inhibitors of Plasmodium falciparum proliferation (AID 504749)", "settings": "P. falciparum in erythrocytes, SYBR Green DNA, 72 h; series mostly up to 28.7 µM", "method_in_brief": "as §1"}, "CP305": {"tested_on": "CP305", "assay": "qHTS profiling for inhibitors of Plasmodium falciparum proliferation (AID 504749)", "settings": "P. falciparum in erythrocytes, SYBR Green DNA, 72 h; series mostly up to 28.7 µM", "method_in_brief": "as §1"}, "CP325": {"tested_on": "CP325", "assay": "qHTS profiling for inhibitors of Plasmodium falciparum proliferation (AID 504749)", "settings": "P. falciparum in erythrocytes, SYBR Green DNA, 72 h; series mostly up to 28.7 µM", "method_in_brief": "as §1"}, "DIV14": {"tested_on": "DIV14", "assay": "qHTS profiling for inhibitors of Plasmodium falciparum proliferation (AID 504749)", "settings": "P. falciparum in erythrocytes, SYBR Green DNA, 72 h; series mostly up to 28.7 µM", "method_in_brief": "as §1"}, "P93_24": {"tested_on": "P93_24", "assay": "qHTS profiling for inhibitors of Plasmodium falciparum proliferation (AID 504749)", "settings": "P. falciparum in erythrocytes, SYBR Green DNA, 72 h; series mostly up to 28.7 µM", "method_in_brief": "as §1"}, "PC26": {"tested_on": "PC26", "assay": "qHTS profiling for inhibitors of Plasmodium falciparum proliferation (AID 504749)", "settings": "P. falciparum in erythrocytes, SYBR Green DNA, 72 h; series mostly up to 28.7 µM", "method_in_brief": "as §1"}},
  "note": "A number with no mark means an inactive call. Results filed as inconclusive are left out. A call without a number means that no potency is given here. The source made the active and inactive calls. Unless noted, the call rests on the fitted dose curve; in most records, active means well fitted curve in the direction sought with a large enough effect; inconclusive means small, poorly fitted or top-dose-only effect, or another doubt; inactive means no such curve, though single readings can be large; an effect the other way counts as inactive or inconclusive.",
  "data": [
    {"smiles": "O=c1ccc2cc3ccoc3cc2o1", "values": [
      {"measurement": "Potency", "setting": "[1]", "value": "7.94 µM (active)"},
      {"measurement": "outcome", "setting": "[2]", "value": "inactive"}
    ]},
    {"smiles": "O=C(O)c1cc(O)c2c(c1)[C@H]([C@H]1c3cc(C(=O)O)cc(O)c3C(=O)c3c(O[C@@H]4OC(CO)C(O)C(O)C4O)cccc31)c1cccc(O[C@@H]3OC(CO)C(O)C(O)C3O)c1C2=O", "note": "(some centres undefined)", "values": [
      {"measurement": "Potency", "setting": "[3]", "value": "inactive"},
      {"measurement": "Potency", "setting": "[4]", "value": "inactive"}
    ]},
    {"smiles": "O=C1CC(c2ccccc2)Oc2ccccc21", "note": "(centres undefined)", "values": [
      {"measurement": "Potency", "setting": "[3]", "value": "inactive"},
      {"measurement": "Potency", "setting": "[4]", "value": "inactive"}
    ]},
    {"smiles": "CN(C)c1ncc2nc(CCc3ccccc3)c(=O)n(CCc3ccccc3)c2n1", "values": [
      {"measurement": "activation", "setting": "[5]", "value": 21.3, "unit": "%"}
    ]},
    {"smiles": "c1ccc2c(NCCN3CCOCC3)nc(-c3ccoc3)nc2c1", "values": [
      {"measurement": "activation", "setting": "[5]", "value": -2.73, "unit": "%"}
    ]},
    {"smiles": "CC(C)CN(C[C@@H](OP(=O)(O)O)[C@H](Cc1ccccc1)NC(=O)O[C@@H]1CCOC1)S(=O)(=O)c1ccc(N)cc1", "values": [
      {"measurement": "outcome", "setting": "[6]", "value": "inactive"},
      {"measurement": "Potency", "setting": "[7]", "value": "inactive"},
      {"measurement": "Potency", "setting": "CP211", "value": "inactive"},
      {"measurement": "Potency", "setting": "CP215", "value": "inactive"},
      {"measurement": "Potency", "setting": "CP268", "value": "inactive"},
      {"measurement": "Potency", "setting": "CP291", "value": "inactive"},
      {"measurement": "Potency", "setting": "CP305", "value": "inactive"},
      {"measurement": "Potency", "setting": "CP325", "value": "inactive"},
      {"measurement": "Potency", "setting": "DIV14", "value": "inactive"},
      {"measurement": "Potency", "setting": "P93_24", "value": "inactive"},
      {"measurement": "Potency", "setting": "PC26", "value": "inactive"}
    ]}
  ]
}
